Most compounds without a hit are left out; they make up all but 3.1% or so of the library.
HIV Env fusion: inhibitors of HIV Env-mediated cell fusion; HeLa-JRFL Env/CEM21 cell fusion, luciferase; inhibition, % at 12.3 µM; 1.1% of 360,000 active;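 active = mean replicate inhibition score of at least 50 and every replicate individually at or above 50; inconclusive = only one of the two criteria met; inactive = mean below 50 and not all replicates reaching 50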;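 also: 0% = plate neutral controls and 100% = maraviroc near 300 nM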
miR122 inh: miR-122 inhibition in Huh7 cells. Huh7 miR-122 Renilla luciferase sensor, 48 h; neutral wells = 0, positive control = 100. activation (reporter increase), % at 12.5 µM. 0.3% of 340,000 active;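 active = mean replicate activation score at least 90 and every replicate individually at or above 90; inconclusive = only one of the two criteria met; inactive = neither criterion met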;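 also: higher luciferase means less miR-122 activity so hits act as miR-122 inhibitors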
PAX8 inh HTS: lowers PAX8-driven luciferase in RMG-I cells. RMG-I TPO-luciferase reporter, SteadyGlo, 24 h. inhibition, % at 12.6 µM. 1.2% of 360,000 active. AID 652154;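 active = mean replicate inhibition at least 60% with every replicate also reaching 60%; inconclusive = only one of the two criteria is met; inactive = mean below 60% and not all replicates reaching 60%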;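 also: luciferase light reporting Pax8 driven TPO promoter activity; plate controls were median of neutral control wells for no effect and mitoxantrone controls for full effect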
Statin myotox sup: suppressors of simvastatin-induced myotoxicity in C2C12 myotubes | ATP luminescence, 48 h; scaled: DMSO 0, geranylgeraniol control 100 | rescue of ATP level, % at 7.49 µM | 0.78% of 330,000 active;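 active = mean ATP rescue above about 67%, or every replicate alone reaching that limit, limit read from the data, passing the limit was not always enough; inconclusive = no clear call, values can overlap the other calls; inactive = mean under the limit and some replicate under it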;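 also: myotubes were challenged with 10 µM simvastatin during compound exposure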
EWS-Fli inh: EWS/Fli transcriptional activity inhibition | inhibition, % at 12.6 µM | 0.67% of 350,000 active | A673 NR0B1-luciferase reporter, viability-normalised;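 active = mean inhibition of at least 50% after viability correction, with every replicate also passing that limit; inconclusive = mean reaches 50% but only one of two replicates passes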;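 also: firefly luciferase signal divided by Alamar Blue viability fluorescence both relative to DMSO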
GSIS activator: GLuc luminescence reporter in INS-1E cells, primary screen for activators of glucose-dependent secretion of insulin; INS-1E GLuc reporter insulin secretion, 2-3 h; activation, % at 16.6 µM; AID 743287; 0.61% of 370,000 active;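 active = lowest replicate activation of at least 40%, so every replicate reaches that level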;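 also: 0% = median of neutral control wells and 100% = median of IBMX positive control wells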
* = called active by the depositor; ? = inconclusive; · = not tested or not shown; [ ] = remark or other dose.

SMILES | HIV Env fusion | miR122 inh | PAX8 inh HTS | Statin myotox sup | EWS-Fli inh | GSIS activator
C[C@H](CO)N1C[C@H](C)[C@@H](CN(C)Cc2ccc(C(=O)Nc3ccccc3N)cc2)Oc2ccc(NS(=O)(=O)c3cn(C)cn3)cc2CC1=O | · | · | 8 | · | -4 | 10
CCOC(=O)c1c(CSc2ccccc2)oc2cc(Br)c(O)c(CN(C)C)c12 | 127* | 2 | -13 | 2 | -2 | -30
CN1CCC(N(C)C(=O)c2ccc(Cl)c(S(=O)(=O)N3CCCCC3)c2)CC1 | 1 | 3 | -2 | 3 | -2 | 1
CCC(=O)N1CCc2cc(Br)cc(S(=O)(=O)NCCN3CCCC3)c21 | 11 | -1 | 7 | -7 | 3 | 7
O=C(C[C@@H]1C[C@@H]2c3cc(NS(=O)(=O)c4ccc(F)cc4)ccc3O[C@@H]2[C@H](CO)O1)NCc1ccc(-c2ccccc2)cc1 | 10[16.7 µM] | 26[16.7 µM] | 68* | -146 | -8 | -15
O=C1C(=C(c2ccccc2)c2ccccc2)Nc2ccccc21 | · | -13 | · | 100* | · | ·
Cc1ccc(S(=O)(=O)CCSC(=N)N)cc1 | 11 | 0 | 69* | 7 | 11 | 6
C[C@H](CO)N1C[C@H](C)[C@@H](CN(C)Cc2ccncc2)Oc2ccc(NC(=O)c3ccncc3)cc2C1=O | 14[16.7 µM] | 11[16.7 µM] | -18 | 8 | 1 | 18
COc1cccc(/C=C2/Sc3ccc(C(=O)NCCN4CCCCCC4)cc3NC2=O)c1 | 9 | -8 | 97* | 23 | · | -22
Cc1cc(/C=N/NC(=O)c2ccc(CN3CCOCC3)cc2)c(C)n1-c1ccccc1 | -9 | -5 | · | 116* | · | -3
O=C(NCCN1CCOCC1)/C(=C\c1ccc(F)cc1)NC(=O)c1ccccc1 | 11 | -5 | 15 | 24 | 0 | -2
O=C(C[C@@H]1CC[C@@H]2[C@H](COC[C@@H](O)CN2C(=O)Nc2ccccc2)O1)NCCc1ccncc1 | · | 8[16.7 µM] | -11 | -5 | -10 | 1
CN(C)CC(=O)N[C@H]1CC[C@@H](CC(=O)O)O[C@H]1CO | · | · | · | · | 2 | 20
C[C@H]1CCCCO[C@@H](CN(C)Cc2ccc(C(F)(F)F)cc2)[C@@H](C)CN([C@@H](C)CO)C(=O)c2cc(NS(=O)(=O)c3cccs3)ccc2O1 | 14[16.7 µM] | -6[16.7 µM] | 96* | -5 | 18 | -21
COC(=O)c1cc2c(c3c4cc(OC)ccc4n(S(=O)(=O)c4ccccc4)c13)C(=O)N(C)C2 | 65* | · | 24 | · | 12 | ·
COc1ccc(-c2ccc3c(c2)[C@@H]2[C@@H](CCN2S(=O)(=O)c2ccc(F)cc2)[C@H](CO)N3C)cc1 | · | · | 62* | · | 3 | -13
COc1ccc(S(=O)(=O)N(C)C[C@@H]2Oc3ccc(NS(=O)(=O)c4ccc(C)cc4)cc3C(=O)N([C@H](C)CO)C[C@H]2C)cc1 | · | · | -2 | · | -7 | 7
O=C(Nc1ccc(S(=O)(=O)NCCc2ccccc2)cc1)c1ccco1 | · | 365* | · | 33 | 4 | -3
Cc1ccc(C)c(CSC2=NCCN2C(=O)Cc2ccc([N+](=O)[O-])cc2)c1 | 9 | · | 95* | · | -3 | -24
Cc1ccc(-c2cnc3c(c2)C(=O)N([C@@H](C)CO)C[C@@H](C)[C@@H](CN(C)C(=O)c2cccc(F)c2)O3)cc1 | 10[16.7 µM] | -4[16.7 µM] | 15 | 18 | 5 | -14
